Source: ChEMBL document CHEMBL3988442, “University of Dundee, Small-Polar-MMV Screening Library” (2021)
Hit rate of the full screen: of about 69,000 compounds, about 1,000 (1.4%) showed an effect of 50% or more. Shown is part of a subset that was picked to be rich in strong results.

Test system: Leishmania donovani
Assay: Leishmania intramacrophage assay
Type: functional, organism-based
Parameters: scale not given: in the data most compounds retested in dose-response had high values

CN1CCN([C@@H]2CCN(CC3=Cc4cc(Cl)ccc4OC3)C[C@H]2O)CC1
Percent Effect (30.3 µM, […]): 96.13%

CN1CCN([C@@H]2CCN(Cc3ccc4cc(F)ccc4n3)C[C@H]2O)CC1
Percent Effect (30.3 µM, […]): 33.38%

O[C@@H]1CN(CC2=Cc3cc(Cl)ccc3OC2)CC[C@H]1N1CCCCCC1
Percent Effect (30.3 µM, […]): 44.96%

Cc1c(O)cccc1C(=O)N1CCCC2(C1)C(=O)N(C)c1ccccc12 (stereo not given)
Percent Effect (30.3 µM, […]): 10.13%

CN1C(=O)C2(CCCN(C(=O)c3cccnc3O)C2)c2ccccc21 (stereo not given)
Percent Effect (30.3 µM, […]): 4.492%

CNc1ncccc1C(=O)N1CCCC2(C1)C(=O)N(C)c1ccccc12 (stereo not given)
Percent Effect (30.3 µM, […]): 63.07%

O=C(NCC1(O)CCOc2ccccc21)Nc1ccccc1 (stereo not given)
Percent Effect (30.3 µM, […]): 35.58%

COCCN(C)C[C@@H]1CN(C(=O)c2cccc(C#N)c2)C[C@@H]1CO
Percent Effect (30.3 µM, […]): -5.773%

COCCN(C)C[C@@H]1CN(C(=O)c2cccc(Cl)c2)C[C@@H]1CO
Percent Effect (30.3 µM, […]): -8.073%

CN(CCO)C[C@@H]1CN(C(=O)c2cccc(OC(F)F)c2)C[C@@H]1CO
Percent Effect (30.3 µM, […]): 59.47%

COc1ccc(C(=O)N2CCCC2c2cnn(C)c2)cn1 (stereo not given)
Percent Effect (30 µM): 3.221%

CN(Cc1ccco1)Cc1ccccc1CNC(=O)c1cnccn1
Percent Effect (30.3 µM, […]): 16.56%

CC(C)N(CCO)C(=O)c1cc(COc2ccc3c(c2)CCCC3)on1
Percent Effect (30.3 µM, […]): 15.58%

Cc1cnccc1NCCNC(=O)C1CCCN(Cc2ccco2)C1 (stereo not given)
Percent Effect (30.3 µM, […]): 54.03%

O=C(NCCc1cccnc1)C1CCCN(Cc2ccco2)C1 (stereo not given)
Percent Effect (30.3 µM, […]): -19.49%

O=C(NCCCc1ccncc1)C1CCCN(Cc2ccco2)C1 (stereo not given)
Percent Effect (30 µM, 30.03 µM): 28.63%

CCN(C)c1ncnc2c1CCN(C(=O)c1cnccn1)CC2.O=C(O)C(F)(F)F
Percent Effect (30.3 µM, […]): 16.93%

Cc1ncoc1C(=O)N1C[C@H]2CCC[C@@]2(COCC2CCOCC2)C1
Percent Effect (30 µM, 30.03 µM): 24.66%

CN1C(=O)CCCC12CCCN(C(=O)c1cccc(C(F)(F)F)c1)C2 (stereo not given)
Percent Effect (30.3 µM, […]): 25.18%

CN(C)CCCNCCC(c1ccccc1)C1CCOC(C)(C)C1.O=C(O)C(=O)O (stereo not given)
Percent Effect (30.3 µM, […]): 97.24%

CN(C)CCNCC1CCOC(C)(C)C1 (stereo not given)
Percent Effect (30.3 µM, […]): -2.235%

CCN(CC)CCNCC1CCOC(C)(C)C1 (stereo not given)
Percent Effect (30.3 µM, […]): 12.8%

CN(C)CCNCCC(c1ccccc1)C1CCOC(C)(C)C1.O=C(O)C(=O)O (stereo not given)
Percent Effect (30.3 µM, […]): 94.59%

CN(C)CCCNC(=O)C(c1cccc(F)c1)N(C)C (stereo not given)
Percent Effect (30.3 µM, […]): 17.93%

CN(C)CCNCCC(Cc1ccccc1)C1CCOC(C)(C)C1.O=C(O)C(=O)O (stereo not given)
Percent Effect (30.3 µM, […]): 11.95%

CN(C)CCCNCC1CCOC(C)(C)C1 (stereo not given)
Percent Effect (30.3 µM, […]): 10.54%

CC(CCc1ccccc1)NC(=O)CNCCCN(C)C.O=C(O)C(=O)O (stereo not given)
Percent Effect (30.3 µM, […]): -24.91%

CN(C)CCCNCCC(Cc1ccccc1)C1CCOC(C)(C)C1.O=C(O)C(=O)O (stereo not given)
Percent Effect (30.3 µM, […]): 91.79%

C[C@@H]1CN(C(=O)C2CCS(=O)(=O)CC2)C[C@@]1(O)C1CC1
Percent Effect (30.3 µM, […]): -11.49%

Cc1nc(C)n(CC2CCCCN2CCCO)n1 (stereo not given)
Percent Effect (30.3 µM, […]): -18.17%

CC(=O)Nc1cc2c(cc1C)OCO2
Percent Effect (30.3 µM, […]): 3.338%

Cc1ccc(F)cc1NS(=O)(=O)c1cc2c(c(C(=O)O)c1)OCCO2
Percent Effect (30 µM): 10.19%

CN1CCO[C@@H]2CN(C(=O)NCc3ccccc3)CC[C@@H]2C1.O=C(O)C(F)(F)F
Percent Effect (30.3 µM, […]): 14.01%

O=C(N1CCCC1)N1C[C@H]2CCC[C@@]2(COCc2ccccn2)C1.O=C(O)C(F)(F)F
Percent Effect (30.3 µM, […]): 12.71%

Cc1ccc(CN2CC[C@@H]3OCCN(Cc4ccncc4)[C@H]3CC2)s1.O=C(O)C(F)(F)F.O=C(O)C(F)(F)F.O=C(O)C(F)(F)F
Percent Effect (30.3 µM, […]): -14.43%

CS(=O)(=O)NCCCNC(=O)NCc1ccccc1
Percent Effect (30 µM): 13.69%

CN(C)CC(=O)N1CC2(CCN(C(=O)Nc3ccccc3)C2)C1.O=C(O)C(F)(F)F
Percent Effect (30.3 µM, […]): 27.48%

Cc1nnc([C@]23COC[C@H]2CN(Cc2cnn(C)c2)C3)o1.O=C(O)C(F)(F)F
Percent Effect (30.3 µM, […]): 10.4%

COc1cccc(CNCC2CCN(CC(C)O)CC2)c1OC (stereo not given)
Percent Effect (30 µM): -4.893%

CCOc1ccccc1CNCC1CCN(CC(C)O)CC1 (stereo not given)
Percent Effect (30 µM): 14.79%

CC(O)CN1CCC(CNCc2ccccc2Br)CC1 (stereo not given)
Percent Effect (30 µM, 30.03 µM): 58.06%

COc1ccc(CNCC2CCN(CC(C)O)CC2)c2ccccc12 (stereo not given)
Percent Effect (30 µM, 30.03 µM): 95.94%

Cc1ncccc1CNCC1CCN(CC(O)c2ccccc2)CC1 (stereo not given)
Percent Effect (30 µM, 30.03 µM): 43.15%

Cc1noc(C)c1CNCC1CCN(CC(O)c2ccccc2)CC1 (stereo not given)
Percent Effect (30 µM, 30.03 µM): 48.93%

CC(O)CN1CCC(CNCc2ccccc2F)CC1 (stereo not given)
Percent Effect (30 µM): 14.91%

Cc1ccc(CNCC2CCN(CC(O)c3ccccc3)CC2)o1 (stereo not given)
Percent Effect (30 µM): 53.67%

CC(O)CN1CCC(CNCc2ccccc2Cl)CC1 (stereo not given)
Percent Effect (30 µM): 7.148%

CCOc1ccc(NC(=O)N2CCNC(=O)C2)c(C(F)(F)F)c1
Percent Effect (30.3 µM, […]): -5.154%

c1ccc(OCCCN2CCOC(CNc3cccnn3)C2)cc1 (stereo not given)
Percent Effect (30 µM): 30.1%

CCc1nnc(CN(C)C(=O)C(CC)n2c(CC)nc3ccccc32)o1 (stereo not given)
Percent Effect (30.3 µM, […]): 37.19%
